Article PMC7862700, “An all-to-all approach to the identification of sequence-specific readers for epigenetic DNA modifications on cytosine”

Experiments:
Assay in all cases: DAPPL (digital affinity profiling via proximity ligation, sequencing); 10 mM Tris-HCl pH 7.5, 50 mM NaCl, 1 mM DTT, 4% glycerol, room temperature, 30 min; GST-TFs on glutathione beads, 16-mer random dsDNA library, 0.1% formaldehyde crosslink after washing; high values mean tight binding
FEV = target: T1, FEV (Homo sapiens, UniProt Q99581 1-238); settings: protein: recombinant; tags: N-terminal GST; dsDNA, one strand shown
T1 sequence: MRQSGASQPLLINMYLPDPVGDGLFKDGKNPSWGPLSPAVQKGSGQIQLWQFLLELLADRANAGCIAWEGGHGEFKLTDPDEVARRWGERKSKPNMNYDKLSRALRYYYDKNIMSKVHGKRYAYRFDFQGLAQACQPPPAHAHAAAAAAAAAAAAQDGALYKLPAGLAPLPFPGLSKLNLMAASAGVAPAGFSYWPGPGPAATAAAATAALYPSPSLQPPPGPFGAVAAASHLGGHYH
Outline: (§1)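 Sequencing on an Illumina NextSeq500 followed washing, crosslinking with 0.1% formaldehyde, proximity ligation (BsaI/T4 ligase, 1 h, 37 °C) and PCR amplification of pools that had been incubated for 30 min at room temperature with 200 nmole of a random double-stranded 16-mer DNA library in Tris/NaCl/DTT/glycerol buffer. Each pool held DNA-barcoded human transcription factors, expressed in yeast as GST fusions and captured on glutathione beads, plus a tag-only sample. Binding signal is a hexamer's read frequency for a factor divided by its frequency in the tag-only sample.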

ETV5 = ETV5 (Homo sapiens, UniProt P41161 1-510); settings: protein: recombinant; tags: N-terminal GST; dsDNA, one strand shown
Outline: as §1

HSF1 = HSF1 (Homo sapiens, UniProt Q00613 1-529); settings: protein: recombinant; tags: N-terminal GST; chain copies: 3; dsDNA, one strand shown
Outline: as §1

SPIC = target: T2, SPIC (Homo sapiens, UniProt Q8N5J4 1-248); settings: protein: recombinant; tags: N-terminal GST; dsDNA, one strand shown
T2 sequence: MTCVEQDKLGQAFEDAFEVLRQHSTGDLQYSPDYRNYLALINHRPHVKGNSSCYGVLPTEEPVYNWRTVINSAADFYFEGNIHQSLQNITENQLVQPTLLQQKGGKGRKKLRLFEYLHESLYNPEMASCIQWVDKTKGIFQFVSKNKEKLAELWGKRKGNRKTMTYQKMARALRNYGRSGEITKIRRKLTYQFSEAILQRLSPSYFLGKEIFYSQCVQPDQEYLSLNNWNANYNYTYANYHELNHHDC
Outline: as §1

ELF4 = ELF4 (Homo sapiens, UniProt Q99607 1-663); settings: protein: recombinant; tags: N-terminal GST; dsDNA, one strand shown
Outline: as §1

ELK4 = target: T3, ELK4 (Homo sapiens, UniProt P28324-2 1-405); settings: protein: recombinant; tags: N-terminal GST; dsDNA, one strand shown
T3 sequence: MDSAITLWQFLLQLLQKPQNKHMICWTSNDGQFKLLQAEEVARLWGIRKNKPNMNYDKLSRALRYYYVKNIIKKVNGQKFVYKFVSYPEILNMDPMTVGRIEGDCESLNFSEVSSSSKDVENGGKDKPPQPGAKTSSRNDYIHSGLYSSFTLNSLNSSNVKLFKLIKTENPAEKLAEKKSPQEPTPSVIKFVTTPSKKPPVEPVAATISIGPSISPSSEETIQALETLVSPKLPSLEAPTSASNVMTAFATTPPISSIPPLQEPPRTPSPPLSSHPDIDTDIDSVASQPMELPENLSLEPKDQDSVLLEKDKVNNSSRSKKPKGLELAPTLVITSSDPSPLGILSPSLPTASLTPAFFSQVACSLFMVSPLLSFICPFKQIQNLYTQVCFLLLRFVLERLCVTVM
Outline: as §1

ETV2 = target: T4, ETV2 (Homo sapiens, UniProt O00321 1-342); settings: protein: recombinant; tags: N-terminal GST; dsDNA, one strand shown
T4 sequence: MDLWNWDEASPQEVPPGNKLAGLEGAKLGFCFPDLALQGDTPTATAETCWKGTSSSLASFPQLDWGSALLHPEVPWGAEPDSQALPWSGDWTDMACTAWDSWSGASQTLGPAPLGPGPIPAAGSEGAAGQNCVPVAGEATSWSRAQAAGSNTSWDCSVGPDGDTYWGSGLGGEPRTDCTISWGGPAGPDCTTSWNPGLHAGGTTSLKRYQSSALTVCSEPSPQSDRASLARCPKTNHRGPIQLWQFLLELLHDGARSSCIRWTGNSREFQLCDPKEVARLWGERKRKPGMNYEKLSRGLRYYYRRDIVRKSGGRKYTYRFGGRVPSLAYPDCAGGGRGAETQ
Outline: as §1

ELF3 = target: T5, ELF3 (Homo sapiens, UniProt P78545 1-371); settings: protein: recombinant; tags: N-terminal GST; dsDNA, one strand shown
T5 sequence: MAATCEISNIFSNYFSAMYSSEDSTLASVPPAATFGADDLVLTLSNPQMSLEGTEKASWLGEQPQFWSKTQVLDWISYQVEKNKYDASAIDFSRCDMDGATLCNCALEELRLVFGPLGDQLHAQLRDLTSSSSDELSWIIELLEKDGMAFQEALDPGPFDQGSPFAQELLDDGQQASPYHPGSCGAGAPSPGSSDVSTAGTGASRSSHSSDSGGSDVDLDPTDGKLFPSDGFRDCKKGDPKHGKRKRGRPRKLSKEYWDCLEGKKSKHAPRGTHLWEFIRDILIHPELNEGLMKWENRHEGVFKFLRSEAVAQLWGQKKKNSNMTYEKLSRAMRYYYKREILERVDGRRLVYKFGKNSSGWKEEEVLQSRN
Outline: as §1

CRX = CRX (Homo sapiens, UniProt O43186 1-299); settings: protein: recombinant; tags: N-terminal GST; dsDNA, one strand shown
Outline: as §1

ETV1 = ETV1 (Homo sapiens, UniProt P50549 1-477); settings: protein: recombinant; tags: N-terminal GST; dsDNA, one strand shown
Outline: as §1

Chain of HSF1 (Q00613 whole entry): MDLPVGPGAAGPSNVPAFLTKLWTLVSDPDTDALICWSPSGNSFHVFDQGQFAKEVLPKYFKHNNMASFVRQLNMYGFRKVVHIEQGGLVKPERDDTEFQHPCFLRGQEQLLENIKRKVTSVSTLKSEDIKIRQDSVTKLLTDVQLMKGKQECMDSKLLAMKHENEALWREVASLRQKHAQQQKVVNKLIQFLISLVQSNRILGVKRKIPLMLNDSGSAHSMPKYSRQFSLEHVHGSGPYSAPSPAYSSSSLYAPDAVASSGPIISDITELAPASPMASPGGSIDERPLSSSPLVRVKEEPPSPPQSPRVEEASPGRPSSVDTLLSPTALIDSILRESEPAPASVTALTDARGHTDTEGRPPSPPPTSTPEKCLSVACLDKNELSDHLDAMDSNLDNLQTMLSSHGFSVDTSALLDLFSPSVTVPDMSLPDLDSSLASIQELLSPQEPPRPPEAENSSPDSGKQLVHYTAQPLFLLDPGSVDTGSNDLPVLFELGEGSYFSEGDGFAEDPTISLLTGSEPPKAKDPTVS
Chain of ETV1 (P50549 whole entry): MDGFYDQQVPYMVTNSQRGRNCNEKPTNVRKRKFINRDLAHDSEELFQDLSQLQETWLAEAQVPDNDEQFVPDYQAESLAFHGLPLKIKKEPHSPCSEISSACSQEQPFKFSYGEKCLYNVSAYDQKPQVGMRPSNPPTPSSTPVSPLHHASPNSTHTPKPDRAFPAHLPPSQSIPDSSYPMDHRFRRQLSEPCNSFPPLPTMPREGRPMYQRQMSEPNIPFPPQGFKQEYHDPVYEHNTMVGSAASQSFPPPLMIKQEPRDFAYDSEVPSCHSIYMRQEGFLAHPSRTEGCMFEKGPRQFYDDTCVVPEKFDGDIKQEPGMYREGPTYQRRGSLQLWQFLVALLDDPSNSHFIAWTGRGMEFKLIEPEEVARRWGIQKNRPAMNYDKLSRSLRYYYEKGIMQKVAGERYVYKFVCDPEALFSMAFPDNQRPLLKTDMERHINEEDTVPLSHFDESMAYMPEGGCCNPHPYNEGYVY
Chain of ELF4 (Q99607 whole entry): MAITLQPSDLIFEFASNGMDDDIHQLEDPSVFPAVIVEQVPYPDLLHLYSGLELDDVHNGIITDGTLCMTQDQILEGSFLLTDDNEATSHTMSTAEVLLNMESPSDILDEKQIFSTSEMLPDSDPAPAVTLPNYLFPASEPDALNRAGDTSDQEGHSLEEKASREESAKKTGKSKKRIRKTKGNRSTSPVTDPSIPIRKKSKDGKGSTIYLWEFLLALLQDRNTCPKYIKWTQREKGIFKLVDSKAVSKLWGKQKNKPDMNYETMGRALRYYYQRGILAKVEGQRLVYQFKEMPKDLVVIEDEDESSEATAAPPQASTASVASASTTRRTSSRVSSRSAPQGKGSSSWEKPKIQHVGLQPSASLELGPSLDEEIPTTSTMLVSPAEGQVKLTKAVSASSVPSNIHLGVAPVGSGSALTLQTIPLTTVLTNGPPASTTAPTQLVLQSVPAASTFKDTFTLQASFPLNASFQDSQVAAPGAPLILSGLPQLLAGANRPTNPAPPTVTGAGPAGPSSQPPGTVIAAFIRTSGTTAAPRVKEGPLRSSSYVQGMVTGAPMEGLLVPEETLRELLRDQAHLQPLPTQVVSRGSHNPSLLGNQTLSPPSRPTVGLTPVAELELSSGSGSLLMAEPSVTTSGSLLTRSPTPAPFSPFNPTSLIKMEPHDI
Chain of CRX (O43186 whole entry): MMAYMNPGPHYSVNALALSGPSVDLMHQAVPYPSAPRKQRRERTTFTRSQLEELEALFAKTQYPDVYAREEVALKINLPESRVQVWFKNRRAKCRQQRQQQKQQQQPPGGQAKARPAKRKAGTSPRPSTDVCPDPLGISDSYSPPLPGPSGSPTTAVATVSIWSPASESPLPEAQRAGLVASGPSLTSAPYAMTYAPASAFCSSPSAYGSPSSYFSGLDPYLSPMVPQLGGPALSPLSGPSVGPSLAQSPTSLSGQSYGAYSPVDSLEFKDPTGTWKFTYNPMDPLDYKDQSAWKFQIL
Chain of ETV5 (P41161 whole entry): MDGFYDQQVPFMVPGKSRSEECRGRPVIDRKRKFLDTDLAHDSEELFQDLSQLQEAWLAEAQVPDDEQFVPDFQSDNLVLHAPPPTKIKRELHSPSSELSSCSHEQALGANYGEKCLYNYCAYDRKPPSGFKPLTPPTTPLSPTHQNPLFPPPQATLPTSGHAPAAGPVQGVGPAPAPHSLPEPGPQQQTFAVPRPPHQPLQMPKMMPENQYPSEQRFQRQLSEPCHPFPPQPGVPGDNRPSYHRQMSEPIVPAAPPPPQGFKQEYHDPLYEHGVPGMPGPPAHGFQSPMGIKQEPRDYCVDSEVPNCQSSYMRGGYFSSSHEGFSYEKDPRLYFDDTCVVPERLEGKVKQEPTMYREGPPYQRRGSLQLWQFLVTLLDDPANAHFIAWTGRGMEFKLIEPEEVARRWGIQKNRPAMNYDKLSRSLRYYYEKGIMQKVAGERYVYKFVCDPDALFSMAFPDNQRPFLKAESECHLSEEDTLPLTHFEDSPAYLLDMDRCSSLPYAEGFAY

Row | Sequence | binding signal (FEV) | binding signal (ETV5) | binding signal (HSF1) | binding signal (SPIC) | binding signal (ELF4) | binding signal (ELK4) | binding signal (ETV2) | binding signal (ELF3) | binding signal (CRX) | binding signal (ETV1)
1 | ATTGTT | 1.52 fold enrichment (6-mer frequency, TF over GST control) | 1.57 fold enrichment (6-mer frequency, TF over GST control) | 1.63 fold enrichment (6-mer frequency, TF over GST control) | 1.45 fold enrichment (6-mer frequency, TF over GST control) | 1.41 fold enrichment (6-mer frequency, TF over GST control) | 1.4 fold enrichment (6-mer frequency, TF over GST control) | 1.57 fold enrichment (6-mer frequency, TF over GST control) | 1.49 fold enrichment (6-mer frequency, TF over GST control) | 1.55 fold enrichment (6-mer frequency, TF over GST control) | 1.47 fold enrichment (6-mer frequency, TF over GST control)
2 | CCTTGG | 1.17 fold enrichment (6-mer frequency, TF over GST control) | 1.21 fold enrichment (6-mer frequency, TF over GST control) | 1.1 fold enrichment (6-mer frequency, TF over GST control) | 1.23 fold enrichment (6-mer frequency, TF over GST control) | 1.27 fold enrichment (6-mer frequency, TF over GST control) | 1.37 fold enrichment (6-mer frequency, TF over GST control) | 1.28 fold enrichment (6-mer frequency, TF over GST control) | 1.22 fold enrichment (6-mer frequency, TF over GST control) | 1.09 fold enrichment (6-mer frequency, TF over GST control) | 1.35 fold enrichment (6-mer frequency, TF over GST control)
3 | TACCAC | 1.3 fold enrichment (6-mer frequency, TF over GST control) | 1.19 fold enrichment (6-mer frequency, TF over GST control) | 1.12 fold enrichment (6-mer frequency, TF over GST control) | 1.25 fold enrichment (6-mer frequency, TF over GST control) | 1.23 fold enrichment (6-mer frequency, TF over GST control) | 1.18 fold enrichment (6-mer frequency, TF over GST control) | 1.2 fold enrichment (6-mer frequency, TF over GST control) | 1.25 fold enrichment (6-mer frequency, TF over GST control) | 1.17 fold enrichment (6-mer frequency, TF over GST control) | 1.24 fold enrichment (6-mer frequency, TF over GST control)
4 | TCTTTC | 1.39 fold enrichment (6-mer frequency, TF over GST control) | 1.36 fold enrichment (6-mer frequency, TF over GST control) | 1.82 fold enrichment (6-mer frequency, TF over GST control) | 1.31 fold enrichment (6-mer frequency, TF over GST control) | 1.32 fold enrichment (6-mer frequency, TF over GST control) | 1.46 fold enrichment (6-mer frequency, TF over GST control) | 1.42 fold enrichment (6-mer frequency, TF over GST control) | 1.19 fold enrichment (6-mer frequency, TF over GST control) | 1.41 fold enrichment (6-mer frequency, TF over GST control) | 1.47 fold enrichment (6-mer frequency, TF over GST control)
5 | TCTCAC | 1.47 fold enrichment (6-mer frequency, TF over GST control) | 1.34 fold enrichment (6-mer frequency, TF over GST control) | 1.3 fold enrichment (6-mer frequency, TF over GST control) | 1.55 fold enrichment (6-mer frequency, TF over GST control) | 1.37 fold enrichment (6-mer frequency, TF over GST control) | 1.35 fold enrichment (6-mer frequency, TF over GST control) | 1.18 fold enrichment (6-mer frequency, TF over GST control) | 1.42 fold enrichment (6-mer frequency, TF over GST control) | 1.33 fold enrichment (6-mer frequency, TF over GST control) | 1.3 fold enrichment (6-mer frequency, TF over GST control)
6 | TATGAC | 1.25 fold enrichment (6-mer frequency, TF over GST control) | 1.33 fold enrichment (6-mer frequency, TF over GST control) | 1.18 fold enrichment (6-mer frequency, TF over GST control) | 1.28 fold enrichment (6-mer frequency, TF over GST control) | 1.32 fold enrichment (6-mer frequency, TF over GST control) | 1.45 fold enrichment (6-mer frequency, TF over GST control) | 1.23 fold enrichment (6-mer frequency, TF over GST control) | 1.45 fold enrichment (6-mer frequency, TF over GST control) | 1.23 fold enrichment (6-mer frequency, TF over GST control) | 1.26 fold enrichment (6-mer frequency, TF over GST control)
7 | TCGCTT | 1.2 fold enrichment (6-mer frequency, TF over GST control) | 1.38 fold enrichment (6-mer frequency, TF over GST control) | 1.11 fold enrichment (6-mer frequency, TF over GST control) | 1.08 fold enrichment (6-mer frequency, TF over GST control) | 1.24 fold enrichment (6-mer frequency, TF over GST control) | 1.21 fold enrichment (6-mer frequency, TF over GST control) | 1.05 fold enrichment (6-mer frequency, TF over GST control) | 1.18 fold enrichment (6-mer frequency, TF over GST control) | 1.15 fold enrichment (6-mer frequency, TF over GST control) | 1.24 fold enrichment (6-mer frequency, TF over GST control)
8 | TTCAGC | 1.25 fold enrichment (6-mer frequency, TF over GST control) | 1.22 fold enrichment (6-mer frequency, TF over GST control) | 1.04 fold enrichment (6-mer frequency, TF over GST control) | 1.16 fold enrichment (6-mer frequency, TF over GST control) | 1.28 fold enrichment (6-mer frequency, TF over GST control) | 1.23 fold enrichment (6-mer frequency, TF over GST control) | 1.14 fold enrichment (6-mer frequency, TF over GST control) | 1.27 fold enrichment (6-mer frequency, TF over GST control) | 1.19 fold enrichment (6-mer frequency, TF over GST control) | 1.3 fold enrichment (6-mer frequency, TF over GST control)
